In PubChem BioAssay (NCATS):
Results filed as inconclusive are left out. Activity calls are given as the source filed them. Calls come from the whole dose curve; as a rule, active = well fitted curve in the direction sought with a large enough effect; inconclusive = small, poorly fitted or top-dose-only effect, or another doubt; inactive = no such curve, though single readings can be large; an effect the other way counts as inactive or inconclusive.

Tests used:
CRL-7250 = normal cell line; experiment: Cytotoxic Profiling of Annotated Libraries Using Quantitative High-Throughput Screening (AID 1296008); settings: Five cell lines viability, CellTiter-Glo ATP luminescence, 48-72 h; max response: active compounds read low; note: nearly all actives have a fitted effect of over 60% in size; for max response: % is set by controls: 0 for no effect and ±100 for the full control effect
Procedure, shortened: (§1)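 Cytotoxicity was measured as CellTiter-Glo ATP luminescence, read after 10 min at room temperature. Compound treatment of the cells lasted 48 or 72 hr at 37 degrees Celsius in a qHTS format.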

HEK293 = experiment: as above; settings: Five cell lines viability, CellTiter-Glo ATP luminescence, 48-72 h; max response: active compounds read low
Procedure, shortened: as §1

HaCat [1] = experiment: as above; settings: Five cell lines viability, CellTiter-Glo ATP luminescence, 48-72 h; max response: active compounds read low
Procedure, shortened: as §1

KB-3-1 = experiment: as above; settings: Five cell lines viability, CellTiter-Glo ATP luminescence, 48-72 h; max response: active compounds read low
Procedure, shortened: as §1

NIH3T3 [2] = experiment: as above; settings: Five cell lines viability, CellTiter-Glo ATP luminescence, 48-72 h; max response: active compounds read low
Procedure, shortened: as §1

HACAT [3] = experiment: qHTS assay to identify novel small-molecules to repurpose for Merkel cell carcinoma treatment (AID 1296009); settings: MCC and control cell lines, CellTiter-Glo viability, 72 h; at 44.8 µM (top of the series) unless noted; note: nearly all actives have a fitted effect of over 60% in size
Procedure, shortened: (§2)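 Cell viability measured by CellTiter-Glo following 72 hr compound treatment at 37 degree celsius, with NPC and MIPE libraries tested in 8- and 11-point concentration series.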

NIH3T3 [4] = experiment: as above; settings: MCC and control cell lines, CellTiter-Glo viability, 72 h; at 44.8 µM (top of the series) unless noted
Procedure, shortened: as §2

C33A = experiment: Primary qHTS to identify gynecologic anti-cancer compounds using libraries of approved drugs and bioactive compounds (AID 1345084); settings: Gynecologic cancer cell panel viability, ATPlite luminescence, 48 h; series mostly up to 57.5 µM; note: % is set by controls: 0 for no effect and ±100 for the full control effect; nearly all actives have a fitted effect of over 55% in size
Procedure, shortened: (§3)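 Five-point cytotoxicity, 48 h drug exposure at 37 C, 5% CO2, on cells seeded 16 h beforehand. ATP content read by ATPlite luminescence.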

CAOV3 = experiment: as above; settings: Gynecologic cancer cell panel viability, ATPlite luminescence, 48 h; series mostly up to 57.5 µM
Procedure, shortened: as §3

CASKI = experiment: as above; settings: Gynecologic cancer cell panel viability, ATPlite luminescence, 48 h; series mostly up to 57.5 µM
Procedure, shortened: as §3

Es-2 = experiment: as above; settings: Gynecologic cancer cell panel viability, ATPlite luminescence, 48 h; series mostly up to 57.5 µM
Procedure, shortened: as §3

HeLa = experiment: as above; settings: Gynecologic cancer cell panel viability, ATPlite luminescence, 48 h; series mostly up to 57.5 µM
Procedure, shortened: as §3

Hek293T = experiment: as above; settings: Gynecologic cancer cell panel viability, ATPlite luminescence, 48 h, control line for the selectivity index; series mostly up to 57.5 µM
Procedure, shortened: as §3

JEG-3 = experiment: as above; settings: Gynecologic cancer cell panel viability, ATPlite luminescence, 48 h; series mostly up to 57.5 µM
Procedure, shortened: as §3

C[C@]12CCC[C@](C)(C(=O)O)C1[C@@H](O)[C@@H](O)C13CC(CCC12)C(CO)(O[C@@H]1O[C@H](CO)[C@@H](O)[C@H](O)[C@H]1O)C3 (stereo partly drawn)
inactive: max response (CRL-7250) 4.72% | max response (HEK293) -8.27% | outcome (HaCat [1]) | max response (KB-3-1) 8.89% | outcome (NIH3T3 [2]) | outcome (HACAT [3]) inactive [at 17.4 µM] | outcome (NIH3T3 [4]) inactive [at 17.4 µM] | Potency (C33A) | Potency (CAOV3) | outcome (CASKI) | Potency (Es-2) | Potency (HeLa) | Potency (Hek293T) | Potency (JEG-3)

CC1=C(CC/C(C)=C/C(=O)O)[C@@]2(C)CCCC(C)(C)C2CC1=O (stereo partly drawn)
inactive: max response (CRL-7250) -7.55% | max response (HEK293) -5.92% | outcome (HaCat [1]) | outcome (KB-3-1) | outcome (NIH3T3 [2]) | outcome (HACAT [3]) | outcome (NIH3T3 [4]) | Potency (C33A) | Potency (CAOV3) | outcome (CASKI) | Potency (Es-2) | Potency (HeLa) | Potency (Hek293T) | Potency (JEG-3)

C=C(C)[C@@]1(O)C[C@@]2(C)C(=CC1=O)CC[C@@H](O)[C@@H]2C
inactive: max response (CRL-7250) 3.28% | max response (HEK293) 4.61% | outcome (HaCat [1]) | max response (KB-3-1) -1.96% | outcome (NIH3T3 [2]) | outcome (HACAT [3]) | outcome (NIH3T3 [4]) | Potency (C33A) | Potency (CAOV3) | outcome (CASKI) | Potency (Es-2) | Potency (HeLa) | Potency (Hek293T) | Potency (JEG-3)

CC(C)(O)c1ccc2c(c1)C(=O)C[C@H]1[C@](C)(C(=O)O)CCC[C@]21C
inactive: max response (CRL-7250) -1.21% | max response (HEK293) -10.2% | outcome (HaCat [1]) | max response (KB-3-1) 5.87% | outcome (NIH3T3 [2]) | outcome (HACAT [3]) | outcome (NIH3T3 [4]) | Potency (C33A) | Potency (CAOV3) | outcome (CASKI) | Potency (Es-2) | Potency (HeLa) | Potency (Hek293T) | Potency (JEG-3)

CC(O)C(=O)/C=C/C=C/C(=O)OC1C=C2COC(=O)C2(O)C2(C)CCCC(C)(C)C12 (stereo not drawn)
inactive: max response (CRL-7250) -6.23% | max response (HEK293) 3.48% | outcome (HaCat [1]) | max response (KB-3-1) 4.29% | outcome (NIH3T3 [2]) | outcome (HACAT [3]) inactive [at 17.4 µM] | outcome (NIH3T3 [4]) inactive [at 17.4 µM] | Potency (C33A) | Potency (CAOV3) | outcome (CASKI) | Potency (Es-2) | Potency (HeLa) | Potency (Hek293T) | Potency (JEG-3)

COc1cnc(-n2cnc(C)n2)c2[nH]cc(C(=O)C(=O)N3CCN(C(=O)c4ccccc4)CC3)c12
inactive: outcome (CRL-7250) | max response (HEK293) -12.9% | outcome (HaCat [1]) | outcome (KB-3-1) | outcome (NIH3T3 [2]) | outcome (HACAT [3]) | outcome (NIH3T3 [4]) | Potency (C33A) | Potency (CAOV3) | outcome (CASKI) | Potency (Es-2) | Potency (HeLa) | Potency (Hek293T) | Potency (JEG-3)

CC(=O)N[C@H]1[C@H](O[C@H]2CC[C@]3(C)C4CC=C5[C@@H]6CC(C)(C)CC[C@]6(C(=O)O)[C@H](O)C[C@@]5(C)[C@]4(C)CC[C@H]3C2(C)C)O[C@H](CO)[C@@H](O)[C@@H]1O (stereo partly drawn)
inactive: max response (CRL-7250) -7.8% | max response (HEK293) -6.92% | outcome (HaCat [1]) | max response (KB-3-1) -6.34% | outcome (NIH3T3 [2]) | outcome (HACAT [3]) inactive [at 17.4 µM] | outcome (NIH3T3 [4]) inactive [at 17.4 µM] | Potency (C33A) | Potency (CAOV3) | outcome (CASKI) | Potency (Es-2) | Potency (HeLa) | Potency (Hek293T) | Potency (JEG-3)

C=C(CC/C=C(\C)C(=O)O)C1(O)CC=C(C)CC1 (stereo not drawn)
inactive: max response (CRL-7250) 2.5% | max response (HEK293) 4.47% | outcome (HaCat [1]) | outcome (KB-3-1) | outcome (NIH3T3 [2]) | outcome (HACAT [3]) | outcome (NIH3T3 [4]) | Potency (C33A) | Potency (CAOV3) | outcome (CASKI) | Potency (Es-2) | Potency (HeLa) | Potency (Hek293T) | Potency (JEG-3)

C=C1[C@H]2CCC3[C@]4(C)CCC[C@@](C)(C(=O)O)C4CC[C@]3(C2)[C@H]1OC(C)=O (stereo partly drawn)
inactive: max response (CRL-7250) -1.83% | max response (HEK293) 3.77% | outcome (HaCat [1]) | outcome (KB-3-1) | outcome (NIH3T3 [2]) | outcome (HACAT [3]) | outcome (NIH3T3 [4]) | Potency (C33A) | Potency (CAOV3) | outcome (CASKI) | Potency (Es-2) | Potency (HeLa) | Potency (Hek293T) | Potency (JEG-3)

C[C@@H]1O[C@@H](O[C@H]2[C@H](O[C@H]3[C@H](O[C@H]4CC[C@@]5(C)C(CC[C@]6(C)C5CC=C5[C@@H]7CC(C)(C)C[C@@H](O)[C@]7(C)CC[C@]56C)[C@@]4(C)CO)O[C@H](C(=O)O)[C@@H](O)[C@@H]3O)O[C@H](C(=O)O)[C@H](O)[C@@H]2O)[C@H](O)[C@H](O)[C@H]1O (stereo partly drawn)
inactive: max response (CRL-7250) -5.52% | max response (HEK293) -6.47% | outcome (HaCat [1]) | max response (KB-3-1) -1.92% | outcome (NIH3T3 [2]) | outcome (HACAT [3]) inactive [at 9.27 µM] | outcome (NIH3T3 [4]) inactive [at 9.27 µM] | activity change, negative = cytotoxicity (C33A) 8.86% [at 11.6 µM] | activity change, negative = cytotoxicity (CAOV3) -0.141% [at 11.6 µM] | activity change, negative = cytotoxicity (CASKI) 16.2% [at 11.6 µM] | activity change, negative = cytotoxicity (Es-2) -1.06% [at 11.6 µM] | activity change, negative = cytotoxicity (HeLa) 4.67% [at 11.6 µM] | activity change, negative = cytotoxicity (Hek293T) 5.2% [at 11.6 µM] | activity change, negative = cytotoxicity (JEG-3) 7.1% [at 11.6 µM]

c1cc(-c2cc(C3CCNCC3)[nH]n2)ccn1
inactive: max response (CRL-7250) -3.47% | max response (HEK293) -20.2% | outcome (HaCat [1]) | max response (KB-3-1) 2.66% | outcome (NIH3T3 [2]) | outcome (HACAT [3]) inactive [at 17.4 µM] | outcome (NIH3T3 [4]) inactive [at 17.4 µM] | Potency (C33A) | Potency (CAOV3) | outcome (CASKI) | Potency (Es-2) | Potency (HeLa) | Potency (Hek293T) | Potency (JEG-3)

CC/C=C\CC1C(CC(=O)O)CCC1OC1OC(CO)C(O)C(O)C1O (stereo not drawn)
inactive: outcome (CRL-7250) | max response (HEK293) 0.263% | outcome (HaCat [1]) | max response (KB-3-1) 8.15% | outcome (NIH3T3 [2]) | outcome (HACAT [3]) | outcome (NIH3T3 [4]) | Potency (C33A) | Potency (CAOV3) | outcome (CASKI) | Potency (Es-2) | Potency (HeLa) | Potency (Hek293T) | Potency (JEG-3)
